Rtt109 Vps75 – inhibitors of C. albicans Rtt109/Vps75 HAT, primary screen, biochemical, ThioGlo CoA-SH fluorescence, plate reader. Histone acetyltransferase RTT109 (Candida albicans (strain SC5314 / ATCC MYA-2876)), …. purified Rtt109/Vps75, 4 h. inhibition, % at 34.9 µM. hit rate 0.16% among 330,000. AID 540336, 2011;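 active = inhibition of at least 50% in every replicate; inconclusive = best replicate reaches 50% inhibition but some replicates fall short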
rCAG binder – binders of r(CAG) RNA repeats, primary screen, biochemical, fluorescence | r(CAG) RNA repeat, TO-PRO-1 dye displacement fluorescence | inhibition, % at 3 µM | hit rate 1.3% among 370,000;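 active = inhibition above the plate cutoff, the mean of all test compounds on that plate plus 3 SD, cut at about 35% in these data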;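 note: 0% = DMSO alone and 100% = 100 µM mitoxantrone as full dye displacement; higher means more dye released from RNA so lower well fluorescence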
LANA-H2A inh – blockers of LANA interaction with H2A/H2B – biochemical, FP readout, HTS, primary screen | Protein LANA1 (Human herpesvirus 8 type P (isolate GK18)), Q9QR71 | cell-free LANA-H2A/H2B peptide, fluorescence polarization | inhibition, % (no concentration beside the values) | hit rate 0.6% among 320,000; in the data active = inhibition mostly above about 10%, no sharp cut-off; inactive = mostly below about 6.7%
PRMT1 FP inh – PRMT1 methyltransferase inhibitors, primary screen, biochemical, fluorescence polarization. Protein arginine N-methyltransferase 1 (Homo sapiens), Q99873. recombinant PRMT1, activity-based probe fluorescence polarization. inhibition, % at 2.79 µM. hit rate 1.3% among 370,000. AID 652257, 2013;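 active = inhibition above about 21% made by adding two undisclosed values, limit read from the data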
ALR inh – inhibitors of human ALR sulfhydryl oxidase, primary screen, biochemical, H2O2 detection, HRP-luminol luminescence, single point; purified ALR, DTT oxidation; inhibition, % (no concentration beside the values); hit rate 3.8% among 290,000; AID 485317, 2010;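 active = mean replicate inhibition above about 79%, with every replicate also reaching it, limit read from the data; inconclusive = only one of the two criteria met; inactive = mean below limit and not every replicate reaching it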
ABHD5-PLIN5 inh – ABHD5-PLIN5 interaction inhibitors, primary screen, cell lysate, split luciferase complementation, luminescence; hit rate 0.78% among 360,000; Split G. princeps luciferase complementation, 4 h; inhibition, % at 4 µM; Perilipin-5 (Homo sapiens) + 1-acylglycerol-3-phosphate O-acyltransferase ABHD5 (Homo …;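 active = inhibition above the mean inhibition across every tested compound plus 3 SD, cut at about 22% in these data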;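 note: 0% = DMSO only wells and the 100% control is not disclosed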
Starred values were filed as active, the others as inactive. In the library only some 5.9% were active in any assay of this set; here they are far more common.

What do the screens show for `O=C(Nc1cccnc1)c1ccccc1F`?
Rtt109 Vps75: 3; rCAG binder: -1; LANA-H2A inh: -2; PRMT1 FP inh: -1; ALR inh: 1; ABHD5-PLIN5 inh: -1

Results for CC(C)OC(=O)N(C)c1ccc(C(O)(C(F)(F)F)C(F)(F)F)cc1 ?
Rtt109 Vps75: 55*; rCAG binder: -8; LANA-H2A inh: -2; PRMT1 FP inh: 1; ALR inh: 0; ABHD5-PLIN5 inh: 1

What do the screens show for `Oc1c(Cl)cc(Cl)cc1CNc1ccc(Br)cn1`?
Rtt109 Vps75: 6; rCAG binder: 12; LANA-H2A inh: -6; PRMT1 FP inh: 0; ALR inh: 93*; ABHD5-PLIN5 inh: 4

What do the screens show for `CCOC(=O)c1[nH]c2ccc(OC)cc2c1NS(=O)(=O)c1ccc(Cl)s1`?
Rtt109 Vps75: 2; rCAG binder: 6; LANA-H2A inh: 5; PRMT1 FP inh: 1; ALR inh: 66; ABHD5-PLIN5 inh: -3

What do the screens show for `Cc1ccc(-c2cc(C(=O)NC3=NCCS3)c3ccccc3n2)cc1C`?
Rtt109 Vps75: -3; rCAG binder: 12; LANA-H2A inh: -6; PRMT1 FP inh: 10; ALR inh: 90*; ABHD5-PLIN5 inh: 0

What do the screens show for `CCOC(=O)c1cn(CC)c2cc(N3CCSCC3)c(F)cc2c1=O`?
Rtt109 Vps75: 6; rCAG binder: -1; LANA-H2A inh: 6; PRMT1 FP inh: -1; ALR inh: 99*; ABHD5-PLIN5 inh: -1

What do the screens show for `Cc1ccc(-c2c(C(=O)Nc3ccccc3C)c(C)[nH]c(=S)c2C#N)o1`?
Rtt109 Vps75: 0; rCAG binder: 25; LANA-H2A inh: 1; PRMT1 FP inh: 34*; ALR inh: 4; ABHD5-PLIN5 inh: 9

How did Cc1ccc(S(=O)(=O)Oc2ccc(/C=N/N=C3/NC(=O)C(CC(=O)O)S3)cc2)cc1 (centres undefined) do in these assays?
Rtt109 Vps75: 10; rCAG binder: 31; PRMT1 FP inh: -4; ABHD5-PLIN5 inh: 3

What do the screens show for `O=C(O)c1ccc(NC(=S)NC(=O)C(c2ccccc2)c2ccccc2)cc1`?
Rtt109 Vps75: 7; rCAG binder: 31; LANA-H2A inh: 2; PRMT1 FP inh: -3; ALR inh: 12; ABHD5-PLIN5 inh: 2

What do the screens show for `CCCN(CCC)C(=S)NC(=O)c1ccc(-c2ccccc2)cc1`?
Rtt109 Vps75: 9; rCAG binder: 2; LANA-H2A inh: 1; PRMT1 FP inh: 0; ALR inh: 99*; ABHD5-PLIN5 inh: -1

What do the screens show for `CCOc1ccc(CCNC(=O)CS(=O)Cc2nc(-c3ccc(C)cc3)oc2C)cc1` (centres undefined)?
Rtt109 Vps75: 5; rCAG binder: -7; LANA-H2A inh: -2; PRMT1 FP inh: 5; ALR inh: 99*; ABHD5-PLIN5 inh: -2

What do the screens show for `COc1ccccc1NS(=O)(=O)c1ccc(C(=O)N2CC(C)OC(C)C2)cc1` (centres undefined)?
Rtt109 Vps75: -2; rCAG binder: 4; LANA-H2A inh: 20*; PRMT1 FP inh: -1; ALR inh: -2; ABHD5-PLIN5 inh: 3

What do the screens show for `COCCCNC(=O)c1csc([C@H]2C[C@H](O)[C@@H](CO)O2)n1`?
rCAG binder: 2; PRMT1 FP inh: 3; ABHD5-PLIN5 inh: 4

Results for Cc1cccc(CSc2nc3c(c(-c4cccs4)c2C#N)CN(C)CC3)c1 ?
Rtt109 Vps75: 7; rCAG binder: 7; LANA-H2A inh: -5; PRMT1 FP inh: 0; ALR inh: 72; ABHD5-PLIN5 inh: 4

Results for CN(C)c1ccc(/C=N/NC(=O)CNC(=O)/C=C/c2ccco2)cc1 ?
Rtt109 Vps75: -7; rCAG binder: 1; LANA-H2A inh: 2; PRMT1 FP inh: 0; ALR inh: 91*; ABHD5-PLIN5 inh: -5

Results for O=[N+]([O-])c1cnccc1Nc1ccc(F)cc1 ?
Rtt109 Vps75: 4; rCAG binder: 2; LANA-H2A inh: -3; PRMT1 FP inh: 2; ALR inh: -1; ABHD5-PLIN5 inh: 6

Source: PubChem
